High-throughput results deposited in PubChem BioAssay by National Center for Advancing Translational Sciences (NCATS).
In the library only some 10% were active in any assay of this set; here they are far more common.
3T3 cytotox – cytotoxic compounds in NIH 3T3 cells. AID 1345082. Potency, µM (doses to about 96.7 µM), for the others: at the top dose activity change, negative = cytotoxicity, most hits filed as inhibitors. hit rate 4.3% among 94,000. NIH 3T3 viability, CellTiter-Glo ATP luminescence, 48-72 h; note: nearly all actives have a fitted effect of over 55% in size
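Viability of NIH 3T3 cells after 48 or 72 hr compound treatment at 37 °C was assessed by CellTiter-Glo, with luminescence imaged following a 10 min room-temperature step.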
Luciferase inh – blocks purified firefly luciferase enzyme activity; AID 1347043; hit rate 2.5% among 76,000; P08659; Potency, µM (top dose mostly 115 µM), usual class: inhibitors; purified P. pyralis luciferase, luminescence, biochemical; note: nearly all actives have a fitted effect of over 65% in size
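Biochemical qHTS: compound (6-point titration) added to 10uM D-luciferin plus 10uM ATP in Tris acetate pH 7.5 buffer with Mg, Tween-20 and BSA, then purified enzyme at 10nM; light output imaged.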
HEK cytotox – cytotoxic compounds in HEK 293 cells; AID 1345083; HEK 293 viability, ATP luminescence (CellTiter-Glo), 48-72 h; hit rate 6.6% among 94,000; Potency, µM (top dose mostly 115 µM), inactives show at the highest dose activity change, negative = cytotoxicity, actives largely listed as inhibitors; note: nearly all actives have a fitted effect of over 60% in size
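HEK 293 cells at 250 cells/well were exposed to compounds by pintool transfer for 48 or 72 hr at 37 degree Celsius, 5% CO2. Viability was read as ATP-coupled luminescence with CellTiter-Glo after 10 min at room temperature.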
NPR1 antag – blocks ANP-stimulated signaling of human Npr1 receptor; Potency, µM (top dose mostly 46.3 µM), without a hit: at the highest dose activity change, negative = inhibition, actives largely listed as inhibitors; HEK293 hNpr1 GloSensor cGMP, ANP-stimulated luminescence; hit rate 1.6% among 76,000; calls by dose curve; note: nearly all actives have a fitted effect of over 60% in size
Target sequence (P16066 whole entry, looked up): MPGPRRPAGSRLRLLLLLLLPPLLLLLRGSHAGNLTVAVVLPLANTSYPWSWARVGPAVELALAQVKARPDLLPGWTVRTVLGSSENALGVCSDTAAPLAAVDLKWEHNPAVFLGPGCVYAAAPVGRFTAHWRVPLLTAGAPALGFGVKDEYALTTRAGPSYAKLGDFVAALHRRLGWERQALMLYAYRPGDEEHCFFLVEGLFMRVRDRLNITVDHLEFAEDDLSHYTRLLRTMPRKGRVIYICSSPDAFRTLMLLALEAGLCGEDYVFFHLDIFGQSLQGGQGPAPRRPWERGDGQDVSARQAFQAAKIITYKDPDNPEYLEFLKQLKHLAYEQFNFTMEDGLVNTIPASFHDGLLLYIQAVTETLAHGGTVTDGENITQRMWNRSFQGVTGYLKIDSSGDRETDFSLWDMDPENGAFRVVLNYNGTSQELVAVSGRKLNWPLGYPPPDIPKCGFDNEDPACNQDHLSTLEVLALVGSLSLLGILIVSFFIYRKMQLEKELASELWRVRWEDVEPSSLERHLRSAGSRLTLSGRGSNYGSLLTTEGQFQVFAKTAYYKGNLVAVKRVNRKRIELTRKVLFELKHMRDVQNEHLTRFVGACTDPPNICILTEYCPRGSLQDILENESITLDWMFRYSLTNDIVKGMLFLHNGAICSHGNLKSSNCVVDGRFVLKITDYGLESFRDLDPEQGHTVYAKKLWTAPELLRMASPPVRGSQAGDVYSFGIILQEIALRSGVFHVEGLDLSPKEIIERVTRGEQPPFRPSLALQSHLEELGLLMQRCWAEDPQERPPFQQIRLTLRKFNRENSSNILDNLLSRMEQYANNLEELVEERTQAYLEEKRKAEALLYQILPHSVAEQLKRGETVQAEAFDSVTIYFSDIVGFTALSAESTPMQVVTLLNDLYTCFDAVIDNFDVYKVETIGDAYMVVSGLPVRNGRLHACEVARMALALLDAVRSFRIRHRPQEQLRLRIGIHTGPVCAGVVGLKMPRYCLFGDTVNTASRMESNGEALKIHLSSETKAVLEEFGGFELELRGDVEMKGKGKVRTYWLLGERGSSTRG
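HEK293 cells stably expressing human Npr1 and cGMP GloSensor pGS-40F, loaded 2 h with 2% GloSensor reagent, given compound 30 min at room temperature. Luminescence read before and 20 min after 0.1 nM hNppA.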
GPT2 inh – blocks human glutamate pyruvate transaminase 2 | Q8TD30 | Recombinant GPT2, coupled pyruvate oxidase/HRP Amplex Red fluorescence | Potency, µM (highest dose often 57.7 µM), without a hit: at the highest dose activity change, negative = inhibition, most hits filed as inhibitors | hit rate 0.25% among 100,000; note: nearly all actives have a fitted effect of over 60% in size
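Fluorescence read-out: pyruvate from GPT2 turnover coupled to pyruvate oxidase, HRP and Amplex Red (0.2mM ThPP, 0.2U/mL PO and HRP, 50uM Amplex final). Substrates 250uM a-KG, 2mM L-alanine; enzyme 10ng/uL; 30 min RT.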
An asterisk follows results filed as active; i = inactive; ? = inconclusive; nt = no result given; [ ] = dose if it differs, or a comment. Unless noted, calls come from the whole dose curve; as a rule, active = well fitted curve in the direction sought with a large enough effect; inconclusive = small, poorly fitted or top-dose-only effect, or another doubt; inactive = no such curve, though single readings can be large; an effect the other way counts as inactive or inconclusive. % is set by controls: 0 for no effect and ±100 for the full control effect; potency is the fitted concentration of half-maximal effect.

SMILES	3T3 cytotox	Luciferase inh	HEK cytotox	NPR1 antag	GPT2 inh
Cc1ccccc1-c1ncc2c(n1)OCCN(c1ccccc1)C2=O	-34%[138 µM]	20µM*	?	3%[70.6 µM]	-4%[88.5 µM]
O=C1Cc2c(-c3ccccc3OCc3ccccc3)n[nH]c2CN1Cc1ccccn1	?	i	100µM*	-10%[70.6 µM]	i
Cc1noc(C)c1-c1cnc2[nH]cc(CC(N)=O)c2c1	10µM*	i	?	-4%[70.6 µM]	-27%[88.5 µM]
COc1ccc(NC(=O)O[C@@H]2CO[C@H]3[C@@H]2OC[C@@H]3Nc2nccc(-c3cccc(C#N)c3)n2)cc1	-14%	i	-26%	-1%	0%
O=C(NCc1ccccc1)c1cnc2n1CCN(Cc1ccccc1)CC2	?	i	?	-1%[70.6 µM]	1%[88.5 µM]
COCCNC(=O)[C@@H]1C[C@H](Oc2ccccc2)CN1C(=O)c1ocnc1C	4%	i	i	1%	?
CC(=O)Nc1cc(-c2cn(C)c(=O)n3cc(CN4CC[S+](=O)([O-])CC4)nc23)ccn1	100µM*	i	-17%[172 µM]	1%[70.6 µM]	-2%[88.5 µM]
COc1cccc(C(=O)N2CCCN(c3ccc4nnc(C)n4n3)CC2)c1	1%	nt	i	nt	nt
COc1ccc(NC(=O)c2ccc3c(c2)OCCN(CCC(C)C)C3)cn1	?	i	?	?	1%[88.5 µM]
CC(=O)N1CCN(Cc2nc3c(n2Cc2ccccc2)C(=O)N(Cc2cccc(Cl)c2)CCN3)CC1	-31%	i	?	-8%	i
COc1ccccc1NC(=O)Nc1cccc(-c2nnc3n2CCCC3)c1	?	?	?	0%	-5%
Cc1ccccc1Oc1ncccc1CNC(=O)c1ccc2c(c1)OCO2	?	i	-11%	-2%	i[11.5 µM]
O=C(NCc1cccc(Cl)c1)c1ccc2nnc(-c3cc(C(F)(F)F)cc(C(F)(F)F)c3)n2c1	?	nt	14µM*	nt	i
COc1ccc(CC(=O)N2CCCN(c3ccc4nnc(C)n4n3)CC2)cc1	-18%	nt	4%	nt	nt
Cc1noc(C)c1-c1cc2cc(C(C)C)oc2c(NC2CCN(C)CC2)n1	?	i	32µM*	5%[70.6 µM]	-8%[88.5 µM]
O=C(NCc1ccccc1)c1cn(C2CN(C(=O)Nc3ccc4c(c3)OCCO4)C2)nn1	?	?	35µM*	-12%	i
O=C(NCCNC(=O)c1ccc(-c2cccc(C(F)(F)F)c2)cc1)c1ccccc1	-6%	nt	-25%	nt	nt
C=CCNc1nc(CC)nc2c1CCN(C(=O)c1cn(C)nc1C)CC2	i	i	-1%	28%	i
O=C(O)c1ccc(CN2CCOC[C@H]2c2ncc(-c3ccc(Cl)s3)[nH]2)cc1	-4%[174 µM]	i	-9%[172 µM]	2%[70.6 µM]	3%[88.5 µM]
Nc1nc2c(ncn2[C@@H]2O[C@H](CO)[C@@H](O)[C@H]2O)c(=O)[nH]1	nt	nt	nt	nt	i
Cc1cccc(NC(=O)Nc2ccc(C)n(CC(=O)Nc3ccc(C)c(C)c3)c2=O)c1	32µM*	i	28µM*	-3%	i
Cc1noc(C)c1-c1cc2cc(CO)oc2c(-c2ccc(F)c(Cl)c2)n1	22µM*	i	50µM*	-23%[70.6 µM]	0%[88.5 µM]
CCCNC(=O)N1CCC(Cc2ccc(CCNC(C)=O)cc2)CC1	?	nt	45µM*	nt	-22%
CC(=O)Nc1cccc(-c2n[nH]c3c2CC(=O)N(CCOc2ccccc2)C3)c1	35µM*	i	?	-30%[70.6 µM]	-12%[88.5 µM]
Cc1ccc(C(=O)N2CCN(c3cc(-c4ccccc4)[nH]n3)CC2)cc1	?	i	?	?	1%
SMILES	3T3 cytotox	Luciferase inh	HEK cytotox	NPR1 antag	GPT2 inh
O=C(NCC1CCCCCC1)c1nc2cccnc2n(CCc2ccccc2)c1=O	35µM*	nt	?	nt	i
CC(C)C[C@@H]1N[C@H](C(=O)N2CCOCC2)Cc2cn(Cc3ccccn3)c3cccc1c23	?	i	100µM*	-5%[70.6 µM]	i
O=C(NC1CCCC1)c1cccc2c1CCN2S(=O)(=O)c1ccccc1F	35µM*	i	?	?	-1%
CCn1c2c(c(=O)n1Cc1ccccc1)CCN(C(=O)c1cccc(C#N)c1)C2	?	i	0%[172 µM]	-11%[70.6 µM]	i
COc1ccc(C(O)C(=O)N2CCC3(CCC(=O)N(C4CC4)C3)CC2)cc1 (centres undefined)	0%	i	3%	7%	3%[11.5 µM]
O=C(Nc1ccon1)c1cnc2n[nH]c(-c3ccccc3)c2n1	32µM*	i	?	-5%[70.6 µM]	i
O=C(Cc1ccc(O)cc1)N1CC(CNc2ccccc2)C2(C1)CN(c1ccccc1)C2 (centres undefined)	32µM*	i	50µM*	-26%[70.6 µM]	-13%[88.5 µM]
Cn1ncc2c(C(=O)NCCc3ccc(Cl)cc3)cc(-c3ccccc3C(F)(F)F)nc21	32µM*	nt	40µM*	nt	nt
CC(C)(C)CN1CCOC[C@H]1c1ncc(-c2ccc(F)cc2F)[nH]1	?	i	?	-5%[70.6 µM]	i
CN1CCN(C(=O)CC[C@H]2CNC(=O)[C@@H]3[C@@H](CCN3Cc3ccc(C(=O)O)cc3)N2C)CC1	-1%	i	-7%	5%	?
COc1ccccc1NC(=O)Cn1c(-c2ccc(F)cc2)nc(C)cc1=O	-14%	i	?	-6%	-21%
COCCOCC(=O)N1CC(Oc2ccc(-c3noc(-c4ccccc4)n3)cc2)C1	?	?	?	10µM*	i
COC(=O)C1=C(C)N=C2SC=C(CC(=O)NCc3ccccc3)N2C1c1cccc(F)c1 (centres undefined)	?	i	?	-25%	i
Cc1noc2c(NC(C)C)cc(-c3cccc(C(F)(F)F)c3)nc12	?	i	100µM*	-3%[70.6 µM]	-28%[88.5 µM]
CCNCc1ccc(-c2ccc(Cl)cc2)o1	?	i	?	3%	i
CC(C)C1CN(C(=O)c2nccn2C)CCC(=O)N1Cc1ccc(F)cc1 (centres undefined)	-2%	i	-2%	3%	-6%
COc1cncc(Nc2cnc3ccc(-c4ccc(OC)c(OC)c4)nn23)c1	20µM*	i	63µM*	-12%[70.6 µM]	-3%[88.5 µM]
COc1ccc(C(=O)N2CCC(Oc3ccc(-c4noc(-c5ccccc5)n4)cc3)C2)cn1 (centres undefined)	-22%	?	-25%	11µM*	-17%
Cn1ncc2c(C(=O)NCc3ccc(C(F)(F)F)cc3)cc(-c3ccccc3F)nc21	?	nt	32µM*	nt	nt
O=C1[C@@H]2C[C@@H](CN2Cc2ccccn2)Oc2ccccc2N1CC1CC1	?	i	?	-14%[70.6 µM]	-9%[88.5 µM]
